About 1,400 (61%) of roughly 2,300 compounds were called active. Not shown: some 29% with an inconclusive outcome. Calls come from the whole dose curve; as a rule, active = well fitted inhibition curve with a large enough effect; inconclusive = small, poorly fitted or top-dose-only effect, or effect the other way; inactive = no such curve, though single readings can be large or run the other way. So high a share suggests a set chosen from earlier hits. Some of the results follow.
Assay: Confirmation screen for delayed death inhibitors of the malarial parasite plastid, 96 hour incubation; note: nearly all actives have a fitted effect of over 60% in size
Settings: P. falciparum luciferase growth in erythrocytes; series mostly up to 28.7 µM
Excerpt: The goal of this screen is to discover new antimalarial compounds that act by inhibiting the development of the apicoplast in the malarial parasite Plasmodium falciparum. The biochemical processes that make this organelle essential for erythrocytic stage parasites are not well understood. However, antibiotics, such as azithromycin and tetracycline, which target the apicoplast translational machinery, have a potent antimalarial effect. […] We have developed a cell-based assay that measures parasite growth based on the expression of an integrated copy of a firefly luciferase reporter. To detect small molecules that cause this "delayed death phenotype, erythrocytes infected with the luciferase-expressing parasites were incubated with compounds for either one or two generations, corresponding to 48 and 96 hours, respectively. Compounds that inhibit parasite growth in the second generation, but not the first, should be enriched in antimalarials that target the apicoplast. Growth inhibition is detected by a decrease in luciferase activity. MLPCN Grant: R21 NS059500 Assay Provider: David Fidock and Eric Ekland, Columbia University Keywords: NIH Roadmap, MLPCN, MLI, MLSMR, qHTS, NCGC, qHTS, malaria, luciferase, viability
Four microliters of culture medium (RPMI 1640 with 0.5% w/v Albumax (GIBCO), 24 mM sodium bicarbonate and 10 ug/mL gentamycin) were dispensed by a Multi-drop Combi into white solid 1536-well plates (Grenier) and 23 nL compound was added by a pin tool. Four microliters of infected erythrocytes (2% hematocrit, 0.1% parasitemia final concentration) in culture medium were dispensed and the plates incubated for 96 hours at 37 C in 5% CO2. Two microliters of luciferase detection reagent was added and luminescence was detected by a ViewLux (PerkinElmer) reader
Potency is the fitted concentration of half-maximal effect.

Row | SMILES | Potency
1 | COCCN(C(=S)Nc1ccc(OC)c(Cl)c1)C1CCN(C(C)C)CC1 | 11.2 µM (active)
2 | O=C(NCc1ccco1)c1cc2sccc2n1Cc1ccc(F)cc1 | 11.2 µM (active)
3 | COc1ccc2c(c1)c(CC(=O)Nc1nnc(C3CC3)s1)c(C)n2C(=O)c1ccc(Cl)cc1 | 10 µM (active)
4 | CCCCNC(=O)c1onc(CSc2cccc3ccccc23)c1C(=O)O | inactive
5 | CN(c1ccccc1)S(=O)(=O)c1ccc(NC(=O)c2nc(S(C)(=O)=O)ncc2Cl)cc1 | inactive
6 | O=C1C(=O)c2ccccc2C(O)=C1C1CCC(c2ccc(Cl)cc2)CC1 (centres undefined) | 0.0158 µM (active)
7 | O=C(NCC1CCCO1)c1ccc(Cn2c(=S)[nH]c3ccccc3c2=O)cc1 (centres undefined) | 14.1 µM (active)
8 | NC(=O)C1CCN(c2nc(C3CC3)nc3c2nnn3Cc2ccccc2Cl)CC1 | 3.16 µM (active)
9 | COc1ccc(NC(=O)CCCn2nc(C)c3c(C)n(-c4ccccc4)nc3c2=O)cc1 | 11.2 µM (active)
10 | Cc1c(/C=N/Nc2nc3ccccc3[nH]2)c2ccccc2n1C | 0.891 µM (active)
11 | CCc1ccc(-c2cc(C)no2)cc1S(=O)(=O)NCc1ccco1 | 12.6 µM (active)
12 | CN(Cc1ccc(Cl)c(Cl)c1)C(=O)C1=CC=CN2CCS(=O)(=O)N=C12 | 5.01 µM (active)
13 | Cc1cnc(CNC(=O)c2ccc3oc(Cc4ccc(Cl)cc4)nc3c2)cn1 | 12.6 µM (active)
14 | CCC1CN(C(=O)N2CCC(C(=O)NCc3cccc(OC)c3OC)CC2)c2cc(C)ccc2O1 (centres undefined) | 11.2 µM (active)
15 | O=C1CS/C(=N/N=C\c2ccn[nH]2)N1 | 10 µM (active)
16 | CN(C)c1ccc(CN(C(=O)c2ccccc2Br)C2CCS(=O)(=O)C2)cc1 (centres undefined) | 14.1 µM (active)
17 | O=C(/C=C/c1ccncc1)c1ccc2c(c1)OCCO2 | 12.6 µM (active)
18 | COc1cccc(F)c1C(C[N+](=O)[O-])c1c(N)n(C)c(=O)n(C)c1=O (centres undefined) | 3.98 µM (active)
19 | COc1ccc(/C=C/C(=O)c2ccc(NS(=O)(=O)c3ccc(C)cc3)cc2)cc1O | 7.08 µM (active)
20 | O=S(=O)(c1ccc(OCc2ccc(Br)cc2)cc1)N1CCOCC1 | 8.91 µM (active)
21 | O=C(N1CCOCC1)N1c2ccccc2Sc2ccccc21 | inactive
22 | COc1cc(/C=C/C(=O)Nc2cccnc2)cc(OC)c1OC | 11.2 µM (active)
23 | O=C(C[n+]1cc(Br)cc2ccccc21)c1ccccc1 | 5.01 µM (active)

Row | SMILES | Potency
24 | COc1cc2cc(CN(Cc3cccs3)C(=S)Nc3ccc(C)cc3)c(=O)[nH]c2cc1OC | 10 µM (active)
25 | COc1cccc(CN2CCN(c3nc4nonc4nc3N3CCCCC3)CC2=O)c1 | 1.78 µM (active)
26 | COc1ccc(NC(=O)Cc2ccc(Cl)cc2)cc1S(=O)(=O)N1CCCCC1 | 14.1 µM (active)
27 | CCCc1nnc(NC(=O)CCC(=O)N2CCN(Cc3ccc(Cl)cc3)CC2)s1 | 11.2 µM (active)
28 | CCOC(=O)c1cnc2c(C)c(Cl)ccc2c1NCCCN1CCOCC1 | 0.282 µM (active)
29 | O=C(COc1cc2oc(=O)c3c(c2cc1Cl)CCC3)NCC(O)c1ccccc1 (centres undefined) | 8.91 µM (active)
30 | CCOC(=O)c1c(NC(=O)CSc2ccccc2C(=O)O)sc(C)c1C | inactive
31 | COCCNC(=O)c1cccc(OC2CCN(Cc3cccc(SC)c3)CC2)c1 | 12.6 µM (active)
32 | O=C(CSc1nnc(COc2ccccc2)n1-c1ccccc1)c1cccs1 | 11.2 µM (active)
33 | COc1ccccc1N(Cc1ccccc1)S(=O)(=O)c1cccc(C(=O)Nc2ccccn2)c1 | 7.08 µM (active)
34 | CSC1=NC(C)(C)C=C(/C=C/c2ccc(Cl)cc2)N1 | 4.47 µM (active)
35 | Cc1ccn2c(NC3CCCC3)c(-c3ccccn3)nc2c1 | 3.16 µM (active)
36 | Cc1c(C(=O)N2CCC(n3nccc3NC(=O)C3CC3)CC2)[nH]c2ccc(Cl)cc12 | 14.1 µM (active)
37 | COc1ccc(C(=O)CC(SCC(NC(C)=O)C(=O)O)c2ccc(Cl)cc2)cc1OC (centres undefined) | 11.2 µM (active)
38 | CCOc1ccc(N(C(=O)c2snc(C(N)=O)c2N)C(C(=O)NCC2CCCO2)c2c[nH]c3ccccc23)cc1 (centres undefined) | 2.82 µM (active)
39 | C=CCC1(O)C(=O)N2C(=C1C(=O)OCC)c1ccc3ccccc3c1CC2(C)C (centres undefined) | 10 µM (active)
40 | N#C/C(=C\c1ccccn1)c1ccccn1 | 11.2 µM (active)
41 | O=C(NC1CCCCC1)c1ccc(CS(=O)Cc2ccccc2Cl)o1 (centres undefined) | 12.6 µM (active)
42 | CCn1c(=O)n(CC)c2cc(N3CCCC3)c(NC(=O)c3ccc(C)cc3)cc21 | 7.08 µM (active)
43 | CCCCNC(=O)c1ccc(CS(=O)(=O)c2cccc(C(F)(F)F)c2)o1 | inactive
44 | CCC/C(C#CCCN1C(=O)c2ccccc2C1=O)=C1/c2ccccc2C(=O)N1c1ccccc1 | 5.01 µM (active)
45 | CCOC(=O)C1=C(C)NC(C)=C(C(=O)OCC)C1c1cc(N)ccc1OC(F)F | 5.62 µM (active)
46 | COc1cccc2sc(Nc3nnc(-c4ccc(F)cc4)o3)nc12 | 7.08 µM (active)

Row | SMILES | Potency
47 | COc1ccccc1Nc1nnc(SCC(=O)Nc2nc(-c3ccc(F)cc3)cs2)s1 | 10 µM (active)
48 | O=C(NCCN1CCN(c2ccc([N+](=O)[O-])cc2)CC1)NCc1ccccc1 | 12.6 µM (active)
49 | Cc1nnnn1/C(=C\c1ccccc1)C(=O)OCC(=O)N1CC2(C)CC1CC(C)(C)C2 (centres undefined) | 10 µM (active)
50 | COc1cccc(COC(=O)C2CC(=O)N(Cc3ccco3)C2)c1OC (centres undefined) | inactive
51 | O=C(C1=C[C@@H](c2csc3ccccc23)C[C@@H](OCCCCO)O1)N1CCN(Cc2ccc3c(c2)OCO3)CC1 | 3.98 µM (active)
52 | C=CCNC(=O)c1onc(CSc2ccc(F)c(F)c2)c1C(=O)O | inactive
53 | CN(C)C1(CNC(=O)C2CCC(=O)N(Cc3ccc(Cl)cc3)C2)CCCCC1 (centres undefined) | 5.62 µM (active)
54 | S=c1[nH]nc(-c2ccccc2)n1/N=C/c1ccc(-c2ccccc2Cl)o1 | inactive
55 | CC1CCN(C(=O)Cn2c(=O)oc3cc(S(=O)(=O)N4CCCCC4)ccc32)CC1 | 12.6 µM (active)
56 | C/C(=C\C(=O)OCCCCCCCCC(=O)O)C[C@@H]1OC[C@H](C[C@@H]2O[C@H]2[C@@H](C)[C@H](C)O)[C@@H](O)[C@H]1O | 0.501 µM (active)
57 | Cc1oc(-c2ccccc2F)nc1CS(=O)(=O)CC(=O)NCCCN1CCN(C)CC1 | inactive
58 | NC(=O)COc1ccc(C(=O)/C=C2/C(=O)Nc3ccccc32)cc1 | inactive
59 | Cc1cccc(/C=C/C(=O)c2ccc(NC3=NCCCS3)cc2)c1 | 11.2 µM (active)
60 | COc1cc2c(cc1OC)CN(CC(=O)Nc1ccc(S(=O)(=O)N3CCCC3)cc1)CC2 | 15.8 µM (active)
61 | O=S(=O)(c1cnc[nH]1)N1CCN(C(c2ccc(F)cc2)c2ccc(F)cc2)CC1 | 11.2 µM (active)
62 | CCC(=O)c1ccc(OCC(O)CNC(C)c2ccccc2)cc1 (centres undefined) | 11.2 µM (active)
63 | O=C(Nc1ccon1)c1nc[nH]c1C(=O)NCc1ccccc1 | 7.94 µM (active)
64 | CC(=O)N1/C(=C/c2ccc(N(C)C)cc2)C(=O)c2ccccc21 | 0.282 µM (active)
65 | CCOc1ccc(-c2c(C(=O)N/N=C/c3ccc(OC(C)C)cc3)nnn2-c2nonc2N)cc1 | 12.6 µM (active)
66 | Cc1ccc(C(=O)NCCc2nnc3ccc(SCC(=O)NCc4ccc(F)cc4)nn23)cc1 | 7.94 µM (active)
67 | Cc1c(C)n2c(SCC(=O)Nc3ccc4c(c3)OCCO4)nnc2[nH]c1=O | 1.58 µM (active)
68 | CC1CCC/C=C/C(=O)c2c(O)cc(O)cc2CC(=O)O1 (centres undefined) | 5.01 µM (active)
69 | Cc1ccccc1NC(=O)Cc1nnc(SCC(=O)NC2CCCCC2)n1C | inactive

Row | SMILES | Potency
70 | COCCN1CCCC(CNCc2cn(C)nc2-c2ccc(Oc3ccccc3)cc2)C1 (centres undefined) | 7.08 µM (active)
71 | COc1ccc(Cn2c(-c3ccccc3)nc3c(c(=O)c4ccccc4n3C)c2=O)cc1 | 10 µM (active)
72 | COc1ccc(C2(c3ccc(OC)cc3)NC(=O)N(CC(=O)Nc3ccc(C(N)=O)cc3)C2=O)cc1 | 3.98 µM (active)
73 | COc1ccc(Nc2cccc(Cl)c2)c(C(=O)O)c1 | inactive
74 | COc1cccc(NC(=O)CSc2ccc3nnc(CCNC(=O)c4ccccc4)n3n2)c1 | inactive
75 | Cc1cccc(C)c1NC(=O)C(=O)c1cn(C)c2ccccc12 | 15.8 µM (active)
76 | Cc1ccc(NC(=O)C(=Cc2ccc(C(=O)O)cc2)C(=O)Nc2ccc(C)cc2C)c(C)c1 | 6.31 µM (active)
77 | CCOC(=O)N1CCN(C(=O)c2ccc(Cl)c(S(=O)(=O)N3CCCC3)c2)CC1 | 12.6 µM (active)
78 | CCOC(=O)c1c(NC(=O)CSc2c[nH]c3ccccc23)sc2c1CCCC2 | 12.6 µM (active)
79 | CCOc1ccccc1CNC(=O)c1cc2oc3ccccc3c2n1CC | 12.6 µM (active)
80 | COCCn1c(C)cc(C(=O)CSc2cc(C)c3ccc(OC)cc3n2)c1C | 17.8 µM (active)
81 | O=C(CCl)N1CCN(CC(=O)N2CCCC2)CC1 | 14.1 µM (active)
82 | O=C(NCc1ccccn1)c1cc(-c2ccc(-c3ccccc3)cc2)nc2ccccc12 | 15.8 µM (active)
83 | COc1ccc(C2CC(c3cccs3)=NN2C(=O)CSc2nnc(N)s2)cc1OC (centres undefined) | 11.2 µM (active)
84 | CCC(C)NC(=O)c1cc(Cl)c(NC(=O)C2=C(C)OCCS2)cc1OC (centres undefined) | 10 µM (active)
85 | OC1(c2cccs2)CN(c2ccc(Cl)cc2)C2=[N+]1CCCC2 (centres undefined) | 6.31 µM (active)
86 | Cn1c(CCN2CCCC2)nc2cc(NS(=O)(=O)c3ccc(Cl)cc3)ccc21 | 6.31 µM (active)
87 | COc1ccc(Nc2nnc(-c3ccc(C)cc3)c3ccccc23)cc1C(=O)N1CCCCC1 | 0.251 µM (active)
88 | Cn1nc(C(F)(F)F)c(C(=O)Nc2ccc(F)cc2F)c1Sc1ccc(C(F)(F)F)cc1 | 7.94 µM (active)
89 | O=C(C#Cc1ccccc1)Nc1cccc(F)c1 | 1 µM (active)

Source: PubChem BioAssay AID504848 (National Center for Advancing Translational Sciences (NCATS), 2011)
